Measurements as given in PubChem BioAssay (Tox21).
Inconclusive results are not listed. The source made the active and inactive calls. Calls follow the shape of the full dose curve.

Target: Vitamin D3 receptor (Homo sapiens) (UniProt P11473)
Assay: qHTS assay to identify small molecule agonists of the vitamin D receptor (VDR) signaling pathway (AID 743222)
Details: HEK293T VDR-UAS-bla, beta-lactamase FRET ratio, 16 h; series mostly up to 63.5 µM; activation: at the top concentration
From the text: National Center for Advancing Translational Sciences [NCATS]
NIH Chemical Genomics Center [NCGC]
U.S. Environmental Protection Agency [EPA]
National Institutes of Environmental Health Sciences [NIEHS]
National Toxicology Program [NTP]
U.S. Food and Drug Administration [FDA]
The vitamin D receptor (VDR), a member of nuclear hormone receptor superfamily, plays a critical role in calcium homeostasis and bone metabolism. It is also involved in cell differentiation and growth, and thrombogenicity.
Tox21 Assay Protocol Summary:
VDR-bla cells were dispensed at 2,000 cells/6 uL/well into black wall/clear-bottom 1536-well plates using a Multidrop Combi (Thermo Fisher Scientific, Waltham, MA) dispenser. After the assay plates were incubated at a 37C and 5% CO2 for 4 h, 23 nL of compounds dissolved in DMSO, positive controls or DMSO only was transferred to the assay plate by a Pintool station (Kalypsys, San Diego, CA). The plates were incubated at 37C and 5% CO2 for 16 h. After 1 uL of LiveBLAzerTM B/G FRET substrate was added using a Bioraptr Flying Reagent Dispenser (FRD) workstation (Beckman Coulter, Indianapolis, IN, USA), the plates were incubated at room temperature for 2 h, and fluorescence intensity was measured by an Envision plate reader (PerkinElmer, Shelton, CT).
% is scaled to controls: 0 for no effect and ±100 for the full control effect.

Vitamin D3 receptor (Homo sapiens), sequence (P11473 whole entry, looked up): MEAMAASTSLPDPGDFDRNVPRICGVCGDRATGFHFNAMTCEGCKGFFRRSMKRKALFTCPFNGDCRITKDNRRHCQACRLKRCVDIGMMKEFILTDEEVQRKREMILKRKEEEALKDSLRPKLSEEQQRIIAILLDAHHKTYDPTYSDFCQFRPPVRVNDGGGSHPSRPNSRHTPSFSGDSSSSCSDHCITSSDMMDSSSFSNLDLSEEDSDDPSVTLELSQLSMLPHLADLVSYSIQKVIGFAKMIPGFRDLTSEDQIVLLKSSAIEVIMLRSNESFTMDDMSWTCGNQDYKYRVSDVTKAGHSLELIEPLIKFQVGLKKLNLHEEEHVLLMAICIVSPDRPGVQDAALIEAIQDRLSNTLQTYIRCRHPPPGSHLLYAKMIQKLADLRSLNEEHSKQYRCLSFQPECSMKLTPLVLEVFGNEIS

SMILES | activation | outcome
CCCCNP(N)(N)=S | 1.29% (inactive) | –
CC1Sc2c(C(=O)O)c(=O)c3cc(F)c(N4CCNCC4)cc3n21 (stereo not given) | -2.08% (inactive) | –
CCCN(CCCl)c1c([N+](=O)[O-])cc(C(F)(F)F)cc1[N+](=O)[O-] | -11.3% (inactive) | –
c1ccoc1 | 3.62% (inactive) | –
C=CC(=O)OC | -7.44% [at 81.1 µM] (inactive) | –
COc1cc(Cl)c(OC)cc1Cl | 2.86% (inactive) | –
Brc1ccccc1 | 9.38% (inactive) | –
Cc1c(F)c(F)c(COC(=O)C2C(/C=C(\Cl)C(F)(F)F)C2(C)C)c(F)c1F (stereo not given) | 2.85% (inactive) | –
CC(C)(OO)c1ccccc1 | 13.4% (inactive) | –
O=[N+]([O-])c1cc(C(F)(F)F)cc([N+](=O)[O-])c1Cl | -13.5% [at 81.1 µM] (inactive) | –
CCC(Br)(CC)C(=O)NC(N)=O | -7.43% (inactive) | –
NC(=O)C(Cl)(Cl)Cl | 0.488% [at 81.1 µM] (inactive) | –
CO/C=C(/C(=O)OC)c1ccccc1COc1cccc(C(F)(F)F)n1 | -14.4% (inactive) | –
Cc1ccc(N)cc1C | -3.34% [at 81.1 µM] (inactive) | –
Nc1ccc([N+](=O)[O-])cc1[N+](=O)[O-] | -3.12% (inactive) | –
c1ccc(C2CC2)c(OCC2=NCCN2)c1 | 0.144% (inactive) | –
O=C1NCN(c2ccccc2)C12CCN(CCCOc1ccc(F)cc1)CC2 | -0.0447% (inactive) | –
CC(=O)NC1CCSC1=O (stereo not given) | -1.17% (inactive) | –
Cl/C=C\C[N+]12CN3CN(CN(C3)C1)C2 | 5.54% (inactive) | –
CC1CC(CC2CCC(N)C(C)C2)CCC1N (stereo not given) | -8.85% [at 81.1 µM] (inactive) | –

SMILES | activation | outcome
Nc1nc(N)nc(N)n1 | 7.28% [at 81.1 µM] (inactive) | –
O=NN1CCNCC1 | -6.67% [at 81.1 µM] (inactive) | –
CCCC(Cn1cncn1)c1ccc(Cl)cc1Cl (stereo not given) | -6.6% (inactive) | –
C(=NC1CCCCC1)=NC1CCCCC1 | – | inactive
CCOc1ccc(C(C)(C)COCc2cccc(Oc3ccccc3)c2)cc1 | 1.28% (inactive) | –
Cc1ccc(-c2c(Cl)nc(C#N)n2S(=O)(=O)N(C)C)cc1 | -12% (inactive) | –
[O-][Cl+]O | -1.17% (inactive) | –
O=C1CN=C(c2ccccc2)c2cc(Cl)ccc2N1CC1CC1 | -12.3% (inactive) | –
Sc1ccccc1Cl | 6.31% (inactive) | –
C=COC(C)=O | 10% [at 81.1 µM] (inactive) | –
ClCC(Br)CBr (stereo not given) | -1.16% (inactive) | –
C=CC(=O)OC(C)(C)C | 0.431% (inactive) | –
CC(C)=CCOc1c2occc2cc2ccc(=O)oc12 | -8.06% (inactive) | –
CNP(=O)(OC)Oc1ccc(C(C)(C)C)cc1Cl (stereo not given) | -6.99% (inactive) | –
O=S1(=O)OC(c2cc(Br)c(O)c(Br)c2)(c2cc(Br)c(O)c(Br)c2)c2ccccc21 | 4.03% (inactive) | –
CCCCCC[N+](=O)[O-] | -0.911% [at 81.1 µM] (inactive) | –
CCOP(=O)(OCC)SCCSCC | 4.77% (inactive) | –
C=CC(=O)NCNC(=O)C=C | -1.93% [at 81.1 µM] (inactive) | –
COP(=S)(Oc1cc(Cl)c(Br)cc1Cl)c1ccccc1 (stereo not given) | -12.7% (inactive) | –
COC1=CC(=O)O[C@@H](CCc2ccccc2)C1 | -12.8% [at 81.1 µM] (inactive) | –
